According to PubChem BioAssay AID687012 (National Center for Advancing Translational Sciences (NCATS), 2013):
Activity calls are given as the source filed them.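 How the source made its calls: active means significant rise in the time treated SMA model mouse pups take to turn upright when laid on their backs; inactive means no significant rise in righting time.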

assay: Extended Characterization of SMN2 Inhibitors: Righting Time Studies; details: SMNdelta7 SMA mice, 50 mg/kg ip
Description: Spinal muscular atrophy (SMA) is caused by insufficient levels of the survival motor neuron protein SMN. The SMN locus on chromosome 5q13 contains two inverted copies of SMN called SMN1 and SMN2 which are 99% identical at the amino acid level. SMN1 is a fully functional protein and SMN2 skips exon 7 90% of the time. Skipping of exon 7 produces non-functional protein product. 10% of the SMN2 protein includes exon 7 and is fully functional. In the SMA disease state, mutations in the SMN1 locus are the cause of the disease state. Because only 10% of SMN2 is of the fully functional form, it is not sufficient to overcome the deficiency produced by the loss of the SMN1 product. A therapy that either increase the amount of SMN2 product made or to increase the inclusion of exon 7 has been proposed for the treatment of SMA. We have previously filed a probe report and have now done further SAR and further characterized the resulting compounds in mice studies. Here we tested the new compound to see if there was an improval in righting time when administered to SMNdelta7 SMA mice. NIH Chemical Genomics Center [NCGC] NIH Molecular Libraries Probe Production centers Network [MLPCN] MLPCN Grant: R03 MH084179 Assay Submitter (PI): Elliot Androphy […]

Compound | outcome
O=C(O)C1CCN(c2ncc(-c3ccc4c(c3)OCCCO4)s2)CC1 | active; yes
